The supplement of paper PMC6555819

How the values were obtained:
Assay in all cases: PBM binding z-score (relative to random genomic background probes); higher = stronger binding; sequences stand for … in GC…GCGATTGACAGCGTAGAATGAAGG
[1] = test system: PPARg:RXRa DBDmut IVT, anti-RXR (DBD mutation: RXRa K156A/R161A, NR concentration 270 nM, RXRa partner concentration 90 nM)
Method in brief: (§1)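 The probes on custom Agilent 4×180K protein-binding microarrays were double-stranded, with 34-nt variable regions bearing direct-repeat seeds, single-nucleotide variants, half-site ablations and random human genomic background sequences. Incubation lasted 1 h with ligand-free nuclear receptor dimers in PBS pH 7.4, 2% milk, 0.02% Triton X-100, 1 mM DTT, 0.2 mg/mL BSA and 0.4 mg/ml salmon testes DNA. Antibodies against each partner (one per run) detected bound dimers, and fluorescence scans were regression-normalized. Binding z-scores take the random background probes as reference.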

[2] = test system: PPARg:RXRa IVT, anti-PPARg (NR concentration 270 nM, RXRa partner concentration 90 nM)
Method in brief: as §1

[3] = test system: PPARg DBDmut:RXRa IVT, anti-PPARg (DBD mutation: PPARg1 K132A/R137A, NR concentration 270 nM, RXRa partner concentration 90 nM)
Method in brief: as §1

[4] = test system: PPARg DBDmut IVT, anti-PPARg (DBD mutation: PPARg1 K132A/R137A, NR concentration 270 nM)
Method in brief: as §1

[5] = test system: PPARg homodimer (NR concentration 180 nM)
Method in brief: as §1

[6] = test system: PXR:RXRa (NR concentration 270 nM, RXRa partner concentration 90 nM)
Method in brief: as §1

[7] = test system: PXR homodimer (NR concentration 270 nM)
Method in brief: as §1

[8] = test system: RARa:RXR (NR concentration 270 nM, RXRa partner concentration 90 nM)
Method in brief: as §1

[9] = test system: RARa homodimer (NR concentration 270 nM)
Method in brief: as §1

[10] = test system: RARb:RXRa (NR concentration 270 nM, RXRa partner concentration 90 nM)
Method in brief: as §1

Sequence | PBM binding z-score [1] | PBM binding z-score [2] | PBM binding z-score [3] | PBM binding z-score [4] | PBM binding z-score [5] | PBM binding z-score [6] | PBM binding z-score [7] | PBM binding z-score [8] | PBM binding z-score [9] | PBM binding z-score [10]
GCTCAGAGGACAAGGTCAGAGCTTTGTCCGTAGA | 0.92 | 0.924 | -1.05 | -1.28 | 0.348 | 1.74 | -0.21 | 2.17 | -0.133 | 3.78
CCTAGCAGGCCAGGGTCACTCAGGCATTTCGCTT | -0.00567 | 0.705 | -1.33 | -1.04 | 0.362 | 2.21 | -0.351 | 2.78 | -0.431 | 2.47
CGTCCAAGGTCAATGCTAGGTGAGTGAAAGCATT | 3.33 | 3.79 | 0.0432 | -0.14 | 1.77 | 3.31 | 0.668 | 3.57 | 0.59 | 4.9
ATATGTAGGTTATCGGGTCAATCAGTTTGCGCAT | 7.94 | 7.57 | 3.15 | 2.14 | 2.33 | 3.64 | 3.23 | 4.04 | 1.3 | 2.86
TTACCAAGGTGAAGGTTGTTGATCCCTCTGTAGA | 1.42 | 2.94 | 0.413 | -0.108 | 0.542 | 0.665 | -0.348 | 0.887 | -0.403 | 1.58
CAAACTAGGTCACGCAAGGTCAAAGTCGAATGAC | 8.48 | 9.3 | 4.39 | 5.78 | 5.5 | 7.23 | 3.2 | 6.68 | 4.04 | 5.5
AGACAAAGTTCACTAGGTAACGTAAGATTCAGCT | 2.37 | 4.14 | 1.01 | 0.842 | 1.94 | 3.7 | 2 | 2.91 | 0.576 | 4.83
ACTAGTTCGTCAGCTGAGGTCACACACAATTCGG | 0.735 | 2.22 | 0.493 | 1.22 | 2.47 | 5.11 | 2.76 | 4.66 | 1.82 | 3.52
CTACCAAGGTGAACAAGATCGTTGATTACTATTC | 2.44 | 2.36 | 0.247 | 0.79 | 0.484 | 0.24 | -0.209 | 0.949 | 0.706 | 1.48
ACTAGCAGGCCAAGGGGCACTCAAGATTAGTCCG | 0.959 | 1.41 | 0.105 | -0.646 | -0.02 | -0.175 | -0.332 | -0.0268 | -0.844 | 1.09
TCAAGTAGGTTAGGGGCATTCAGAATGGCGTCGA | 4.59 | 3.94 | 0.0234 | 0.234 | 1.35 | 1 | 0.86 | 0.878 | 0.676 | 1.51
ATATGTAGGTTAAGGGTCATTGAGGTTGGTTCGC | 7.14 | 7.77 | 2.89 | 2.08 | 3.71 | 5.1 | 4.17 | 5.84 | 2.44 | 3.7
TATACATGGTCAAAGGCCAGAGTACGAATGTCGA | -0.282 | 1.86 | 1.66 | 0.812 | 0.786 | 0.255 | 0.252 | 0.943 | 0.241 | 1.6
GCTCGGAGGACAAGGTCCGAGCTTTGTCCGTAGA | -0.364 | -0.655 | -1.03 | -1.31 | -1.07 | -0.519 | -1.19 | -0.414 | -1.77 | 0.839
ATCTCTAGGTAACAAAGTTCAGTGAATGCCGAAC | 3.03 | 3.03 | 1.17 | 0.837 | 1.24 | 2.36 | 2.09 | 1.61 | 0.834 | 2.4
GGAACGAGGGCAAAGTTGAGAGCATCTGTCGACG | 4.15 | 4.7 | 0.813 | 0.305 | 0.644 | 1.42 | -0.0151 | 2.15 | -0.358 | 2.61
ATCCCTAGGTAAAAGTTCAGTGAATCCCGAGGAT | -0.636 | 1.17 | -0.0921 | 0.662 | 0.927 | 1.97 | 1.19 | 1.18 | 0.513 | 2.16
GCATATAGGTTATACAAGGTGAAAGTCCGATTGT | 4.93 | 4.04 | 0.859 | 0.875 | 1.26 | 2.26 | 0.302 | 2.49 | 0.937 | 1.6
GCATATAGGTAATACAAGATGAAAGTCCGATTGT | 4.04 | 2.21 | 1.01 | 1.1 | 0.319 | 0.0663 | 0.0386 | 0.202 | 0.786 | -0.216
CGAACGAGGGCATGATTTGATAGCAAATGCCGAT | 2.59 | 1.81 | -0.0165 | -0.269 | -0.834 | 0.0992 | -0.377 | 0.0639 | -0.507 | 1.78
TCTTGTAGATCAACAGAAGGTTAAGAAAGATCGA | 2.05 | 0.787 | 0.882 | 0.062 | -0.0281 | 0.812 | 0.0567 | 0.954 | -0.338 | 0.701
ACTATTAGTTGAGACGAGGGCAAGCGATAGGTTG | 0.296 | 0.365 | 0.712 | 0.625 | 0.663 | 1.05 | 0.306 | 0.73 | 0.56 | 0.659
ATCTCTAGGTAACTAAGTTCAGTGAATGCCGAAC | 2.67 | 2.89 | 1.24 | 1.19 | 1.29 | 2.49 | 2.44 | 1.25 | 0.922 | 1.37
